Measurements reported in PubChem BioAssay (NCI).
This is part of a sample that, as a whole, favours compounds with a hit. Of some 79,000 tested, about 15% had one in any assay. Unmarked numbers belong to inactive results. Active and inactive are the calls of the source. Cut-off read from the data, not from the text of the source: active = growth inhibition above about 70%; inactive = the rest.

What was measured:
[1] = NCI Yeast Anticancer Drug Screen. Data for the rad50 strain (AID 155);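 note: 0% = growth of vehicle-only cultures of the same strain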; conditions: S. cerevisiae rad50 strain growth inhibition, hits give high values
Procedure, shortened: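 A DNA repair-deficient yeast mutant serves as the test organism; compound-induced growth inhibition is calculated against vehicle-treated cells.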

[2] = NCI Yeast Anticancer Drug Screen. Data for the mec2-1 strain (AID 157); conditions: S. cerevisiae mec2-1 strain, hits give high values
Procedure, shortened: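 Strain: mec2-1 (DNA repair/cell cycle alteration). Compound exposure, then growth measured; inhibition expressed relative to vehicle.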

[3] = NCI Yeast Anticancer Drug Screen. Data for the sgs1 mgt1 strain (AID 161);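 note: 0% = growth of cultures given vehicle only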; conditions: S. cerevisiae sgs1 mgt1 strain, hits give high values
Procedure, shortened: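 Read-out: growth inhibition vs vehicle controls. Cells: mutant yeast strain deficient in DNA damage repair.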

[4] = NCI Yeast Anticancer Drug Screen. Data for the cln2 rad14 strain (AID 165);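 note: 0% = growth equal to vehicle treated cultures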; conditions: S. cerevisiae cln2 rad14 strain, hits give high values
Procedure, shortened: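 Compounds are applied to the cln2 rad14 yeast strain, and growth is then compared with that of vehicle-treated cultures to give inhibition.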

[5] = NCI Yeast Anticancer Drug Screen. Data for the bub3 strain (AID 167); conditions: S. cerevisiae bub3 mutant strain, hits give high values
Procedure, shortened: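 Inhibition values come from growth of compound-treated mutant yeast normalised to vehicle-treated controls.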

[6] = NCI Yeast Anticancer Drug Screen. Data for the mlh1 rad18 strain (AID 175); conditions: S. cerevisiae mlh1 rad18 strain growth inhibition, hits give high values
Procedure, shortened: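 Read-out is yeast growth inhibition, calculated against vehicle-only controls. The compound was applied to a strain engineered with DNA damage repair alterations.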

[7] = at 5.0 µM (retest, dose inferred, filed as 0.5)
[8] = at 50.0 µM (retest, dose inferred, filed as 5.0)

Structure (SMILES) | growth inhibition [1, 7] | growth inhibition [1, 8] | growth inhibition ([1]; at 50.0 µM) | growth inhibition [2, 7] [%] | growth inhibition [2, 8] | growth inhibition ([2]; at 50.0 µM) | growth inhibition [3, 7] | growth inhibition [3, 8] | growth inhibition ([3]; at 50.0 µM) | growth inhibition [4, 7] [%] | growth inhibition [4, 8] | growth inhibition ([4]; at 50.0 µM) | growth inhibition [5, 7] | growth inhibition [5, 8] | growth inhibition ([5]; at 50.0 µM) | growth inhibition [6, 7] | growth inhibition [6, 8] | growth inhibition ([6]; at 50.0 µM)
C=C(Cl)C(=NC(C)(C)C)Nc1ccccc1Cl | 21% | 42% | 66.4% | 14 | 35% | 59.5% | 16% | 40% | 63.1% | 31 | 33% | 50.8% | 14% | 32% | 53.2% | 27% | 53% | 85.8% (active)
CCOC(=O)/C(C#N)=C/c1ccccc1Br | 11% | 18% | 50% | -19 | 3% | 20.4% | 7% | 13% | -0.75% | 39 | 17% | 3.6% | 31% | 20% | 1.2% | -9% | -4% | 6.6%
C#C[C@]1(OC(C)=O)CC[C@H]2[C@@H]3CCC4=CC(=O)CC[C@@H]4[C@H]3CC[C@@]21C | 4% | 16% | 97.6% (active) | 7 | 15% | 88.3% (active) | 2% | 29% | 97.2% (active) | 9 | 22% | 89.7% (active) | 5% | 13% | 93.8% (active) | 3% | 19% | 96.8% (active)
Cn1c2nc(-[n+]3ccc4ccccc4c3)nc-2c([O-])n(C)c1=O | 34% | 95% (active) | -9.45% | 12 | 96% (active) | 3.55% | 15% | 96% (active) | -13.1% | 3 | 84% (active) | 49% | 8% | 97% (active) | 0.2% | 12% | 98% (active) | -3.35%
CCC/C=C1/OC(=O)C2=C[C@H]3CC[C@]21[C@]1(OC(=O)C2=C1CCC=C2)[C@H]3CCC | 0% | 96% (active) | 88.2% (active) | 14 | 97% (active) | 88.9% (active) | 17% | 96% (active) | 87.8% (active) | -6 | 96% (active) | 86.9% (active) | 2% | 93% (active) | 88.3% (active) | 14% | 95% (active) | 90.5% (active)
CCC(=O)C(=O)CC1CC(c2ccco2)=Nc2ccccc2S1 (configuration not stated) | 9% | 97% (active) | -0.45% | 13 | 98% (active) | 5.65% | 28% | 94% (active) | 22.6% | 6 | 97% (active) | -24.4% | 14% | 96% (active) | 6.35% | 14% | 98% (active) | 18.5%
O=c1nc(NC(c2ccccc2)(c2ccccc2)c2ccccc2)ccn1CCNCCn1ccc(NC(c2ccccc2)(c2ccccc2)c2ccccc2)nc1=O | 82% (active) | 96% (active) | 87.6% (active) | 52 | 97% (active) | 89% (active) | 65% | 98% (active) | 91.5% (active) | 34 | 97% (active) | 89.2% (active) | 74% (active) | 98% (active) | 91% (active) | 90% (active) | 97% (active) | 90% (active)
CC(C)(C)c1cc2c3c(c1)Oc1cc(C(C)(C)C)cc4c1C3(O)c1c(cc(C(C)(C)C)cc1O4)O2 | 19% | 99% (active) | 89.8% (active) | 22 | 100% (active) | 88.5% (active) | -5% | 99% (active) | 86.4% (active) | 14 | 98% (active) | 87.3% (active) | 12% | 98% (active) | 84.7% (active) | 14% | 100% (active) | 87.7% (active)
Cc1cc(C(O)(C(F)(F)F)C(F)(F)F)cc(C(O)(C(F)(F)F)C(F)(F)F)c1 | -1% | 99% (active) | 97.2% (active) | 12 | 99% (active) | 98.3% (active) | -6% | 99% (active) | 52.8% | -4 | 99% (active) | 95.7% (active) | 6% | 98% (active) | 96% (active) | 1% | 99% (active) | 97.8% (active)
OC(c1ccccc1)(C(F)(F)F)C(O)(c1ccccc1)C(F)(F)F (configuration not stated) | 77% (active) | 99% (active) | 94.4% (active) | 57 | 99% (active) | 89.2% (active) | 87% (active) | 99% (active) | 89.7% (active) | 57 | 99% (active) | 90.5% (active) | 76% (active) | 99% (active) | 81.6% (active) | 85% (active) | 99% (active) | 95.5% (active)
CCS(=O)(=O)/C=C\S(=O)(=O)CC | -154% | -117% | 37.2% | -52 | -36% | 47.5% | -64% | -43% | 47.3% | -49 | -37% | -12.7% | -65% | -59% | 88.3% (active) | -147% | -70% | 69%
CCCCCCCC(=O)N1CCCCC1CC (configuration not stated) | -142% | 14% | 72.1% (active) | -49 | -30% | 25.6% | -63% | 24% | 73% (active) | -53 | -68% | -6.15% | -53% | 17% | -9.4% | -118% | -64% | 24.2%
O=C1C=CC(=NN=C(c2ccccc2)c2ccccc2)C=C1 | -27% | -1% | 55% | -16 | -21% | 54.5% | -21% | -10% | 38.1% | -27 | -17% | 44% | -14% | -22% | 63.9% | -38% | -2% | 53%
Cc1csc(N)[n+]1CCC(=O)[O-] | -1% | -3% | -3.95% | -1 | -2% | -23.1% | -1% | -2% | -2.8% | -3 | 3% | 31.5% | -1% | 1% | -14.6% | 0% | -3% | -24.5%
CC(=O)OC1=Cc2ccccc2C(c2ccccc2)c2ccccc21 (configuration not stated) | -10% | 29% | 14.3% | -3 | 31% | 9.55% | 2% | 18% | 16.5% | 20 | 37% | 10.7% | 8% | 20% | 14.3% | 11% | 53% | 18.3%
COc1ccc(-c2cc(=O)c3c(C)ccnc3[nH]2)cc1 | 58% | 58% | 87.2% (active) | 43 | 43% | 83.2% (active) | 54% | 54% | 82.5% (active) | 20 | 20% | 65.8% | 25% | 25% | 81.8% (active) | 39% | 39% | 81.5% (active)
CCCCCCCCCCCC(=O)OCCOP(=O)(OCC)OCC | -1% | 91% (active) | 87.2% (active) | 2 | 98% (active) | 20.9% | 4% | 99% (active) | 96.5% (active) | -4 | 97% (active) | 74.7% (active) | -1% | 97% (active) | -9.15% | -1% | 98% (active) | 79.2% (active)
CC(C)C[NH-].CC(C)C[NH-].[Cl][Pt+2]([Cl])([Cl])[Cl] | 72% (active) | 98% (active) | 85.2% (active) | 46 | 99% (active) | 91.5% (active) | 70% (active) | 99% (active) | 89.2% (active) | 53 | 99% (active) | 83.5% (active) | 70% (active) | 99% (active) | 89.5% (active) | 66% | 98% (active) | 87.8% (active)
COc1cc(/C=C/C2=C(C)C(=O)CC(c3cc(OC)c(OC)c(OC)c3)C2C)cc(OC)c1OC (configuration not stated) | 2% | -1% | -6.25% | -5 | 22% | -1.7% | 0% | 25% | 15.4% | -8 | -27% | 75.8% (active) | -2% | 7% | 2.1% | 0% | -102% | 42.6%
